Compounds with a hit are over-represented: about 4.2% of the library has one in this group of screens.
uPA generation: inhibitors of cell surface uPA generation | cell surface uPA generation assay, qHTS | Potency, µM (titrated, usually from 38.3 µM), actives largely listed as inhibitors | actives 0.31% (n = 330,000); active = well fitted inhibition curve with a large enough effect; inconclusive = small, poorly fitted or top-dose-only effect; inactive = no such curve, though single readings can be large or run the other way; tested in mouse RAW 264.7 cells; note: nearly all actives have a fitted effect of over 55% in size
TCR activator: activates T cell receptor signaling; primary human leukocytes, anti-CD3, IL-2 HTRF, 48 h; Potency, µM (top dose mostly 9.22 µM), actives largely listed as activators; 330,000 tested, under 10 active
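1) Mix primary human leukocytes, a-CD3 beads and compound. 2) Incubate 48 hr. 3) Add HTRF IL-2 reagents (a-IL-2-K, a-IL-2-d2).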
Sfp inh: Sfp phosphopantetheinyl transferase inhibition; Potency, µM, most hits filed as inhibitors; actives 3.5% (n = 310,000); AID 1490; Biochemical Sfp PPTase activity, qHTS;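 note: the enzyme is Sfp with the accession as filed and its product quenches rhodamine fluorescence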
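Fluorescence-quenching assay: 15 nM Sfp-PPTase preincubated 15 min at room temperature with compound, then 5 uM rhodamine-CoA and 12.5 uM BHQ-2-labelled YbbR peptide added. Fluorescence (ex 525/em 598 nm) read at start and after 30 min; difference gives rate.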
ClpP mod: qHTS Assay for Activators of ClpP; purified B. subtilis ClpP, FRET peptide cleavage, 20 min; Potency, µM (titrated, usually from 57.5 µM); actives 1.9% (n = 340,000); active = well fitted falling curve with a large enough effect; inconclusive = small, poorly fitted or top-dose-only effect; inactive = no such curve, though single readings can be large or run the other way; note: the source files actives as falling curves though it sought activators and does not explain the sign; nearly all actives have a fitted effect of over 65% in size
Target sequence (P80244 whole entry, looked up): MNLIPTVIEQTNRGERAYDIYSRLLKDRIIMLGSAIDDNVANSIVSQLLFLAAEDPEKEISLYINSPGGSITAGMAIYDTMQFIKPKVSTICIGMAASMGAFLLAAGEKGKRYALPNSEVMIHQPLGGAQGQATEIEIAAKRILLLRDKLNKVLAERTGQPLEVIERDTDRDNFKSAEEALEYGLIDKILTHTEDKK
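Purified B. subtilis ClpP, 10 microg/mL final in Tris/HCl pH8 with KCl, BSA, glycerol and Tween-20, cleaved an Abz/nitrotyrosine-quenched decapeptide. Fluorescence (ex 320, em 430) was read at 0 and 20 min at room temperature. Delta was normalized to 5.8 microM ADEP and DMSO/no-enzyme controls.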
Hits are given with their value; ! = a repeat was not active. Unless noted, calls come from the whole dose curve; as a rule, active = well fitted curve in the direction sought with a large enough effect; inconclusive = small, poorly fitted or top-dose-only effect, or another doubt; inactive = no such curve, though single readings can be large; an effect the other way counts as inactive or inconclusive.

What do the screens show for `CCCCn1c(-c2ccc(Cl)cc2)nc2c(=O)n(C)c(=O)[nH]c21`?
uPA generation: inactive; TCR activator: inactive; Sfp inh: inactive; ClpP mod: 11µM

What do the screens show for `CC(=O)c1ccc(N2CCN(c3ncccn3)CC2)cc1`?
uPA generation: inactive; TCR activator: inactive; Sfp inh: inactive

Results for O=C1NC(=Nc2ccccc2)/C(=C/c2ccco2)S1 ?
uPA generation: inactive; TCR activator: inactive; Sfp inh: 22µM; ClpP mod: inactive

Results for COc1ccc2oc(C(=O)OC(C)C(=O)NCc3ccccc3)c(C)c2c1 (centres undefined) ?
uPA generation: inactive; TCR activator: inactive

How did CCOC(=O)c1c(C)n(C)c2cc(Br)c(O)c(O)c12 do in these assays?
uPA generation: inactive; TCR activator: inactive; Sfp inh: 79µM; ClpP mod: inactive

What do the screens show for `COc1cccc(-n2nnc3c(=O)n(Cc4ccc(C)cc4)cnc32)c1`?
TCR activator: inactive; Sfp inh: inactive; ClpP mod: inactive

How did COc1ccc(N(C(=O)c2ccc(C(C)(C)C)cc2)S(=O)(=O)c2ccc(Cl)cc2)cc1 do in these assays?
ClpP mod: inactive

How did COCCOC(=O)c1c(C)n(C)c2ccc(OC(=O)N3CCOCC3)cc12 do in these assays?
uPA generation: inactive; Sfp inh: inactive; ClpP mod: inactive

Results for C[C@@]12C(=O)Nc3cc(F)ccc3C(=O)N1[C@H]1c3cc(Br)ccc3OC[C@@H]1[C@@H]2c1ccccc1 ?
uPA generation: inconclusive; TCR activator: inactive; ClpP mod: inactive

What do the screens show for `CCOC(=O)c1ccccc1NC(=O)CN1C(=O)CC(c2ccco2)Sc2ccccc21` (centres undefined)?
ClpP mod: inactive

Results for COc1cc(NC(=O)CC(C)S(=O)(=O)c2ccc3c(c2)CCN3C(C)=O)cc(OC)c1OC (centres undefined) ?
ClpP mod: inactive

How did COc1ccc2[nH]c(=O)c(CN(CC3CCCO3)C(=O)Nc3ccccc3OC)cc2c1 (centres undefined) do in these assays?
uPA generation: inactive; TCR activator: inactive; Sfp inh: inactive; ClpP mod: 28µM

Results for COc1ccccc1CNC(=O)C1CCCN(c2nc3ccccc3n3cccc23)C1 (centres undefined) ?
ClpP mod: 13µM

What do the screens show for `CCCCn1c(-c2csc(CC)c2)n[nH]c1=S`?
uPA generation: inactive; TCR activator: inactive; Sfp inh: 20µM; ClpP mod: inactive

What do the screens show for `Cc1ccc(C)c2[nH]c(=O)c(CN(CCN3CCCC3)C(=O)Nc3cccc(Cl)c3)cc12`?
uPA generation: inactive; TCR activator: inactive; Sfp inh: 14µM; ClpP mod: inactive

Results for CC(C)(C)c1ccc(-c2nc3[nH]c(=O)cc(NC(=O)c4ccco4)n3n2)cc1 ?
uPA generation: inactive; TCR activator: inactive; Sfp inh: 40µM; ClpP mod: inactive

Results for O=C1NCCCN1C1OC(CO)C(O)C1O (centres undefined) ?
ClpP mod: inactive

Results for CN(C)S(=O)(=O)c1cccc(-c2cn3ccccc3n2)c1 ?
uPA generation: inactive; TCR activator: inactive; Sfp inh: inactive; ClpP mod: inconclusive

What do the screens show for `COc1ccc(-n2c(C)cc(/C=C3\SC(=S)N(Cc4ccco4)C3=O)c2C)cc1`?
uPA generation: inactive; TCR activator: inactive; Sfp inh: inactive; ClpP mod: inactive

How did CCN1N=C(c2ccccc2)Cn2c1nc1ccccc12 do in these assays?
uPA generation: inactive; TCR activator: inactive; Sfp inh: inactive; ClpP mod: 14µM

Results for CCOC(=O)c1ccc(N=c2sc(C(=O)OC)cc(=O)n2Cc2ccco2)cc1 ?
uPA generation: 6.3µM; TCR activator: inactive; Sfp inh: inactive; ClpP mod: inactive

What do the screens show for `COc1ccc(-c2sc3ccc(N4CCOCC4)cc3c2C#CCO)cc1`?
uPA generation: inactive; TCR activator: inactive; ClpP mod: inactive

How did OCC[C@@H]1C[C@@H](O)[C@H](O)[C@@]2(Cc3ccccc3O2)O1 do in these assays?
uPA generation: inactive; TCR activator: inactive; Sfp inh: inactive; ClpP mod: inactive

What do the screens show for `COC(=O)N1CCC2(CC1)CN(c1cccc(-c3ccccc3)c1)C2`?
Sfp inh: 79µM

How did C=CCn1c(SCC(=O)NCC2CCCO2)nc2scc(-c3ccco3)c2c1=O (centres undefined) do in these assays?
uPA generation: inactive; Sfp inh: inactive; ClpP mod: inactive

Results for S=C(NCCCN1CCOCC1)NCCCN1CCOCC1 ?
uPA generation: inactive; TCR activator: inactive; Sfp inh: 7.1µM; ClpP mod: inactive

Results for Cc1ccccc1C(=O)NC1(C(F)(F)F)N=C(c2ccccc2)N(C2CCCCC2)C1=O (centres undefined) ?
ClpP mod: inactive

How did Cc1cc(C(=O)CSc2nnnn2C)c(C)n1Cc1ccco1 do in these assays?
uPA generation: inactive; TCR activator: inactive; Sfp inh: inactive; ClpP mod: inactive

What do the screens show for `Cc1cccc(N2CC(C(=O)OCC(=O)c3ccc(OC(=O)c4cccs4)cc3)CC2=O)c1C` (centres undefined)?
uPA generation: inactive; TCR activator: inactive; Sfp inh: inactive; ClpP mod: 32µM

Results for Cc1ccsc1C(=O)OCC(=O)NCc1ccco1 ?
uPA generation: inactive; Sfp inh: inactive; ClpP mod: 3.2µM

What do the screens show for `CCc1cccc2sc(N3CCN(C(=O)C4CC4)CC3)nc12`?
ClpP mod: inactive

What do the screens show for `O=C(CCCCCNC(=O)N1CCn2c1nc1ccccc12)NCCc1ccccc1`?
uPA generation: inactive; TCR activator: inactive; Sfp inh: inactive; ClpP mod: inactive

How did N#Cc1cc(-c2ccccc2)nn1-c1ccccc1 do in these assays?
uPA generation: inactive; Sfp inh: 18µM; ClpP mod: inactive

What do the screens show for `CCCCc1nc2c(c3c1C[C@H](C)OC3)CN(C(=O)N[C@H](C(=O)OC)C(C)C)CC2`?
Sfp inh: inactive

Results for O=C(O)CC(Cn1[nH]nnc1=S)c1ccccc1 (centres undefined) ?
uPA generation: inactive; TCR activator: inactive; Sfp inh: 39.8µM; ClpP mod: inactive

How did COc1ccc(/C(C)=N/NC(=O)C(NC(=O)c2ccccc2)c2n[nH]c(=O)c3ccccc23)c(OC)c1 (centres undefined) do in these assays?
uPA generation: inactive; TCR activator: inactive; Sfp inh: inactive

What do the screens show for `O=C1CSC2(N1)C1CC3CC(C1)CC2C3` (centres undefined)?
uPA generation: inactive; TCR activator: inactive; Sfp inh: inactive

Results for COCCCNC(=S)NNC(=S)Nc1cccc(Cl)c1 ?
uPA generation: inactive; TCR activator: inactive; Sfp inh: 22µM; ClpP mod: inactive

What do the screens show for `Cc1ccccc1NC(=O)C1CC(=O)N(c2ccccc2F)C1` (centres undefined)?
uPA generation: inactive; TCR activator: inactive; Sfp inh: inactive; ClpP mod: 14.1µM

Results for Cc1ccc(C)c(CNc2ccc(S(=O)(=O)N3CCCCC3)cc2)c1 ?
uPA generation: 2.5µM; TCR activator: inactive; ClpP mod: inactive

Screening data as filed in PubChem BioAssay.
